Data reported in PubChem BioAssay AID504652 (National Center for Advancing Translational Sciences (NCATS), 2011).
The campaign covered roughly 360,000 compounds. About 11,000 (3.1%) were called active. The list comes from a sample in which actives are over-represented; it also holds similar structures and randomly drawn compounds. A number with no mark means an inactive call. Cut-off read from the data, not from the text of the source: active = activity change below about -30%; inactive = the rest.
% is set by controls: 0 for no effect and ±100 for the full control effect.

These molecules were tested against D(1A) dopamine receptor (Homo sapiens) (UniProt P21728) (assay: Antagonist of Human D 1 Dopamine Receptor: qHTS). Conditions: HEK293 TREx D1 cells, calcium flux, dopamine EC80; at 10 µM; active compounds read low.
Sequence of D(1A) dopamine receptor (Homo sapiens) (P21728 whole entry, looked up): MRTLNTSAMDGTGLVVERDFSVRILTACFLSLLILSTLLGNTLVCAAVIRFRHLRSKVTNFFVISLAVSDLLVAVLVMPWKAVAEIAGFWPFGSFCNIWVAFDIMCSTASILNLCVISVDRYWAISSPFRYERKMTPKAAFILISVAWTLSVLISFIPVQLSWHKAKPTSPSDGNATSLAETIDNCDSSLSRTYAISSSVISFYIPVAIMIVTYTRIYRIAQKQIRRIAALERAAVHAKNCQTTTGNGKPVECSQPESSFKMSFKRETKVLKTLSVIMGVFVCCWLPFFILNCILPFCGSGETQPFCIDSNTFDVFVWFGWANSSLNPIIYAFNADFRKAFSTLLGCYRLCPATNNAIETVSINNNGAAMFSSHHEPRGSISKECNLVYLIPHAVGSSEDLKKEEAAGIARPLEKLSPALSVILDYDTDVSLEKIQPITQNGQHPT
In short: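 After overnight tetracycline induction at 30 C, force-coupled D1 HEK293 cells took up a no-wash calcium dye at room temperature. Compounds were added and monitored 180 s, and the response to EC80 dopamine was then recorded.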
`Cc1csc2nc(COC(=O)c3ccc(NC(=O)COc4ccccc4F)cc3)cc(=O)n12` gave an activity change, negative = inhibition of -26.3%.
In the case of `Cc1ccc(NC(=O)c2ccc(CN3CC(=O)N4CCCCC4C3=O)cc2)c(Cl)c1` (centres undefined), the activity change, negative = inhibition is reported as 1.45%.
Molecule `S=C(NN=C1CCN(Cc2ccccc2)CC1)NC1CCCCC1` has an activity change, negative = inhibition of 2.36%.
`O=C(CSc1nccc(=O)[nH]1)Nc1ccc(N2CCOCC2)c(Cl)c1` showed an activity change, negative = inhibition of -3.03%.
For `Cn1ccc2cc(S(=O)(=O)N3CCCC(C(=O)NCc4ccccc4F)C3)ccc21` (centres undefined), the activity change, negative = inhibition was -17.1%.
`COc1ccc(CNC(=O)c2cc3cccc(OC)c3oc2=O)cc1` showed an activity change, negative = inhibition of -1.99%.
Molecule `COc1ccc(C)cc1S(=O)(=O)NC1CCCCC1` has an activity change, negative = inhibition of 2.79%.
Molecule `CCC(=O)N1CCc2cc(S(=O)(=O)NC(Cc3ccccc3)C(=O)NCc3ccc(C)cc3)ccc21` (centres undefined) has an activity change, negative = inhibition of 20.6%.
`CCc1ccc(-n2nnc(-c3nc(-c4ccccc4)no3)c2C)cc1` gave an activity change, negative = inhibition of -9.23%.
Molecule `CCOc1ccc(NC(=O)c2cc3c(=O)n(Cc4cccs4)ccc3nc2C)cc1` has an activity change, negative = inhibition of 2.95%.
`COc1cc(OC)cc(-c2nc3nc(C)c(CCC(=O)Nc4ccccc4)c(C)n3n2)c1` showed an activity change, negative = inhibition of 2.44%.
For `NC1=NC(c2cc(F)cc(F)c2)n2c(nc3ccccc32)N1` (centres undefined), the activity change, negative = inhibition was 0.602%.
For `CC(C)CNc1ncnc2c1cnn2Cc1ccc(Cl)cc1`, the activity change, negative = inhibition was 3%.
Molecule `Cc1c(C(=O)CN2CCOCC2)[nH]c2ccccc12` has an activity change, negative = inhibition of -9.55%.
Work on `COC(=O)c1sccc1S(=O)(=O)N(CC(=O)Nc1ccc(C)c(F)c1)c1ccc(C)c(C)c1` yielded an activity change, negative = inhibition of -13.6%.
With `CC(=O)Nc1cccc(C(=O)OCC(=O)c2ccc3c(c2)OCO3)c1` the activity change, negative = inhibition was -0.144%.
Molecule `O=[S+]([O-])(c1ccc2c(c1)OCCO2)N1CCN([S+](=O)([O-])c2c(Cl)cc(Cl)cc2Br)CC1` has an activity change, negative = inhibition of -16.4%.
With `Cc1cc(C)cc(NC(=O)c2cnc3sc(N4CCCC4)nn3c2=O)c1` the activity change, negative = inhibition was -28.3%.
In the case of `O=C(NCCc1ccccc1)c1ccc2c(c1)N(Cc1ccccc1)C(=O)c1ccccc1S2(=O)=O`, the activity change, negative = inhibition is reported as -40.3% (active).
`O=C(CSc1ncn[nH]1)Nc1nc(-c2cccc([N+](=O)[O-])c2)cs1` was tested, and the activity change, negative = inhibition was -1.2%.
With `Cc1c(Cl)cccc1-c1ccc(CNCCCSc2nnnn2C)o1` the activity change, negative = inhibition was -35% (active).
For `O=C(CSC1=Nc2ccccc2C2=NC(c3ccccc3)C(=O)N12)NCC1CCCO1` (centres undefined), the activity change, negative = inhibition was -47% (active).
`Cc1ccccc1OCC(=O)Nc1c(C(=O)Nc2ccccc2F)oc2ccccc12` was tested, and the activity change, negative = inhibition was -7.86%.
With `COc1ccc(/C(O)=C2/C(=O)C(=O)N(CC3CCCO3)C2c2ccc(OC)c(OC)c2)cc1` (centres undefined) the activity change, negative = inhibition was -3.45%.
`CCc1sc(C(=O)N2CCN(CC(=O)Nc3cccc(F)c3)CC2)cc1C` was tested, and the activity change, negative = inhibition was -30.4% (active).
`COC(=O)c1sccc1NS(=O)(=O)c1ccc(F)cc1F` gave an activity change, negative = inhibition of -12%.
Work on `Cc1ccccc1C(=O)NCc1nc(-c2ccc(Cl)cc2)no1` yielded an activity change, negative = inhibition of -7.49%.
Molecule `CCOC(=O)Cc1ccc(NC(=O)Nc2c[nH]c(=O)[nH]c2=O)cc1` has an activity change, negative = inhibition of 0.423%.
For `CCOc1ccc(C2CC(=O)c3c([nH]c(C(=O)OCc4ccccc4)c3C)C2)cc1` (centres undefined), the activity change, negative = inhibition was -22.3%.
In the case of `O=C(Oc1ccc(C(=S)N2CCOCC2)cc1)c1ccc(F)cc1`, the activity change, negative = inhibition is reported as -12.9%.
`Cc1ccc(-c2cn3c(n2)sc2cc(C(=O)NCCCc4ccccc4)ccc23)cc1` gave an activity change, negative = inhibition of 7%.
With `Cc1cn(C)c(CC(=O)NCc2ccc(Cl)cc2)c1C(=O)O` the activity change, negative = inhibition was -2.23%.
With `COC(=O)[C@H](CC(C)C)NC(=O)N1CCCCC1C` (some centres undefined) the activity change, negative = inhibition was -78.1% (active).
`CN1CCC(OC(=O)COc2ccc(Cl)cc2Cl)CC1` was tested, and the activity change, negative = inhibition was -9.08%.
Work on `Cc1cccc(OCC(=O)Nc2ccccc2F)c1` yielded an activity change, negative = inhibition of -0.963%.
`CCN(CC)S(=O)(=O)c1ccc2c(c1)nc(CN(C)C(=O)Nc1ccc(Cl)cc1)n2C` was tested, and the activity change, negative = inhibition was -30.4% (active).
`COc1ccc(OC)c(NC(=O)CSC2=Nc3ccccc3C3=NC(CC(=O)NCc4ccc(F)cc4)C(=O)N23)c1` (centres undefined) was tested, and the activity change, negative = inhibition was 2.28%.
With `O=C(Nc1ccc(F)cc1)N1CCCC(c2nc3c(nnn3Cc3ccccc3Cl)c(=O)[nH]2)C1` (centres undefined) the activity change, negative = inhibition was 2.43%.
`O=C(c1ccc(Cl)c([N+](=O)[O-])c1)N1CCN(c2ccccc2)CC1` was tested, and the activity change, negative = inhibition was -35.8% (active).
`Cc1cc(C)c2nc(N(CCN(C)C)C(=O)/C=C/c3cccs3)sc2c1` showed an activity change, negative = inhibition of 6.71%.
In the case of `O=C(Nc1ccc2oc(-c3ccc(O)c(Br)c3)nc2c1)c1cc2ccccc2o1`, the activity change, negative = inhibition is reported as -6.68%.
With `COc1ccc(C)cc1S(=O)(=O)Nc1cc2c3c(c1)CCC(=O)N3CCC2` the activity change, negative = inhibition was -35% (active).
`COC(=O)c1ccccc1NC(=O)c1ccc(C#N)cc1` was tested, and the activity change, negative = inhibition was 6.29%.
`COc1ccc(NS(=O)(=O)c2ccc(NC(=S)NC(=O)CC(C)C)cc2)cc1` was tested, and the activity change, negative = inhibition was -6.91%.
In the case of `Cc1cccc(CS(=O)(=O)c2ncc(Cl)c(C(=O)Nc3ccc(F)cc3)n2)c1`, the activity change, negative = inhibition is reported as -44.7% (active).
Molecule `CSc1ccc(CCNC(=O)c2cnn(-c3ccccc3)c2-n2cccc2)cc1` has an activity change, negative = inhibition of 1.42%.
`COc1ccc(CCNC(=O)c2ccccc2OCc2ccccc2)cc1` was tested, and the activity change, negative = inhibition was -35% (active).
In the case of `O=C1/C(=C/c2ccc(F)cc2)SC(=S)N1CCCC(=O)N1CCCCC1CCO` (centres undefined), the activity change, negative = inhibition is reported as -30.8% (active).
`CCN(CC)S(=O)(=O)c1ccc(N2CCN(C)CC2)c(NC(=O)Nc2ccccc2F)c1` was tested, and the activity change, negative = inhibition was 7.64%.
`CCOC(=O)c1cc2c(=O)n3ccccc3nc2n(CCCOC)c1=NC(=O)C(C)Oc1ccccc1` (centres undefined) was tested, and the activity change, negative = inhibition was -0.513%.
`Cc1ccc(Nc2nnc(SC(C)C(=O)NC3CC3)s2)cc1` (centres undefined) showed an activity change, negative = inhibition of -6.59%.
`CC(=O)c1sc(N/N=C/c2ccc(C(C)C)cc2)nc1C` gave an activity change, negative = inhibition of -11%.
With `O=C(CSc1nnc(Nc2ccccc2F)s1)NC1CCCC1` the activity change, negative = inhibition was -3.18%.
Work on `Cc1ccc(OCCSc2nc(C)c(Cc3ccccc3)c(=O)[nH]2)cc1` yielded an activity change, negative = inhibition of -2.95%.
